Measurements reported in article PMC4336329 (PLoS ONE, 2015).
About 14,000 (4.5%) of roughly 310,000 compounds showed an effect of 50% or more. The effect is printed as a negative number. Only a selection was taken, and strong results are over-represented in it overall.

molecular target: human ether-à-go-go-related gene (hERG) potassium channel (human, UniProt Q12809); test: primary screen, population patch clamp on CHO cells stably expressing hERG; higher = less effect of the substance
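Note: peak tail current of the secondary pulse compared with the same well before compound.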

Sequence of human ether-à-go-go-related gene (hERG) potassium channel (Q12809 whole entry, looked up): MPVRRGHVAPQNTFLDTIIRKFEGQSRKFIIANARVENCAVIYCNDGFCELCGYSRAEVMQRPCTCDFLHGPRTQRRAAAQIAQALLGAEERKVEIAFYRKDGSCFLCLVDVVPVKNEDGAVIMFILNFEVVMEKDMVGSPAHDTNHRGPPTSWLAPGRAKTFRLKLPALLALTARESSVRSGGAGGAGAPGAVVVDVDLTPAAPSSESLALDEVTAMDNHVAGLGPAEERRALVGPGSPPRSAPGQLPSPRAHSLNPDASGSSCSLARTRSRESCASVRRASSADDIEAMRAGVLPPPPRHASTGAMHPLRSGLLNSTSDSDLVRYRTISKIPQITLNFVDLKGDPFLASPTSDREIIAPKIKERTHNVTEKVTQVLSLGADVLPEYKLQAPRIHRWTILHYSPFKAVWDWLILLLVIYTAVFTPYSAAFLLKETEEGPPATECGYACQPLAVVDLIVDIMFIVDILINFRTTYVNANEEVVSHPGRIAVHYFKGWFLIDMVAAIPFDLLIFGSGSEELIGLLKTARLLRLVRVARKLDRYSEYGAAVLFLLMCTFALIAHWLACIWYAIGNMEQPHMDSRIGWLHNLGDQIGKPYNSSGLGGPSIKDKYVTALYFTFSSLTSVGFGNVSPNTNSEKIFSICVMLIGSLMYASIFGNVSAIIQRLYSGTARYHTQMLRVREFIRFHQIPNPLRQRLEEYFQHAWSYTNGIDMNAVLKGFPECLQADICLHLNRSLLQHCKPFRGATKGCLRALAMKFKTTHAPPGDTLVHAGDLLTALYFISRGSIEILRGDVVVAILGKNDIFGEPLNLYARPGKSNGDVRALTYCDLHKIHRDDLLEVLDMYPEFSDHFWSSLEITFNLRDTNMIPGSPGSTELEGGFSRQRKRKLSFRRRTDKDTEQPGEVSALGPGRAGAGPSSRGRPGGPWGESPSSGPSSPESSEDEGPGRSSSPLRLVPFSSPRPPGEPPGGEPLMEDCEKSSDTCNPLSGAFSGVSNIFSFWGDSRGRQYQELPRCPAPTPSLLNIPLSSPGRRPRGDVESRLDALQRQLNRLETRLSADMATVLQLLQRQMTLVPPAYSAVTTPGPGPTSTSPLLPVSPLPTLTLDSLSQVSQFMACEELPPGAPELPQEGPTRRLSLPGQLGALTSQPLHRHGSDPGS

SMILES | hERG current change (%, negative = inhibition) at 10uM
CC(C)C(=O)N1CCN(c2ccccc2NC(=O)COc2ccc(C3CCCCC3)cc2)CC1 | -4.96%
CC1(OC(=O)C2CCCC2)C(=O)C=C2C=C(c3ccsc3)N(CC3CC3)C=C2C1=O (stereo not drawn) | -11.8%
COc1ccc(C2C(C(=O)c3ccco3)=C(O)C(=O)N2CC2CCCO2)cc1OC (stereo not drawn) | 24.1%
Cn1c(=O)c2c(nc(NCc3ccco3)n2CC(O)COc2ccccc2)n(C)c1=O (stereo not drawn) | -25.9%
CCCCC(=O)Nc1nnc(-c2ccco2)o1 | -0.241%
CCN(CC)c1ccc(CNc2ccc(Br)cn2)cc1 | 13.1%
CCSc1ccccc1C(=O)Nc1cccnc1 | -5.83%
COc1cc(C(=O)OC(C)C(=O)Nc2ccc3c(c2)OCO3)ccc1OCc1c(C)noc1C (stereo not drawn) | 15.8%
CCCCSc1nc(C)cc(NC(=S)Nc2ccc(OC)cc2)n1 | -25.4%
C=CCOc1ccc(CNCCc2ccc(S(N)(=O)=O)cc2)cc1.Cl | -81.4%
COc1ccc(CN2CCCN(S(=O)(=O)c3ccc(Br)cc3)CC2)cc1 | -74.4%
CCOC(=O)c1ccc(NC(=O)NCc2ccccc2)cc1 | -9.51%
COC(=O)c1cnn(-c2ccc(Cl)cc2)c1/C=N/NC(N)=S | 7.44%
Cc1c(N=C/C=C2\N(C)c3ccccc3C2(C)C)c(=O)n(-c2ccccc2)n1C | -53.7%
Cc1cc(Cl)ccc1OCC(=O)Nn1c(C)ccc1C | 3.73%
Cc1ccc(NC(=O)c2ccccc2NS(=O)(=O)c2ccc(F)cc2)cc1S(=O)(=O)N1CCCCC1 | 3.17%
Cc1ccc(C(=O)O/N=C(\c2ccccc2)c2cccnc2)cc1 | -18.7%
Cl.O.O=C1Cc2ccccc2Sc2c(OCCN3CCCCC3)cccc21 | -63.4%
CCSc1nnc(NC(=O)CCNS(=O)(=O)c2cc(Br)cnc2N)s1 | 0.00778%
O=C(Cn1cnc2cc([N+](=O)[O-])ccc2c1=O)Nc1cccc2ccccc12 | -5.73%
COc1ccc(CCNC(=O)c2ccc(Cl)c(S(=O)(=O)N3CCCCCC3)c2)cc1 | -34.2%

SMILES | hERG current change (%, negative = inhibition) at 10uM
CCN(CC#CCC1(O)c2ccccc2-c2ccccc21)C(C)C | -9.99%
CC(C)Oc1cccc(C(=O)C2CCCN(Cc3cnn(C(C)C)c3)C2)c1 (stereo not drawn) | -36.3%
C=CCn1c(NC(=O)c2ccc(C)cc2)nc2ccccc21 | 6.35%
COc1ccc(C[C@@H]2CN3C(=NC[C@@H]3Cc3ccc(O)cc3)N2C[C@H](C)NC(=O)CCC2CCCCC2)cc1 | -80.6%
CCN(CC)CCN1C(=O)c2ccccc2NC1c1ccc(Br)cc1 (stereo not drawn) | -85.7%
C=CCN1C(=O)C2C(C(=O)NCc3ccccc3)C3(C)C=CC2(O3)C1C(=O)NC(C)(C)C (stereo not drawn) | 19.5%
COc1ccc(OCc2nc(N)nc(Nc3ccccc3OC)n2)cc1 | 9.46%
O=C1CC(=Nc2ccccc2)NN1c1ccccc1 | 23.1%
COc1ccc(C2NC(c3ccc(OC)cc3)C([N+](=O)[O-])C(C)(C)C2[N+](=O)[O-])cc1 (stereo not drawn) | 41.2%
O=C(COC(=O)/C=C/C(=O)N1CCN(c2ccccc2)CC1)NCc1ccc(F)cc1 | -8.17%
Cc1ccc2nc3c(cc(C(=O)NCCc4ccccc4)c(=N)n3CCCN3CCOCC3)c(=O)n2c1 | -80.6%
Cl.Fc1ccc(OCCCCN2CCOCC2)cc1 | -4.81%
Cc1nn(Cc2ccccc2)c(Cl)c1C(=O)OCC(=O)NC(=O)NC12CC3CC(CC(C3)C1)C2 | 11.5%
COCc1ccc(CN2CCc3c([nH]c4ccccc34)C2CC(C)C)o1 (stereo not drawn) | -58.7%
O=C(NCC1CC1)Nc1ccc(Cl)cc1 | 17.7%
O=C(CCC(=O)OCC(=O)c1ccc(-c2ccccc2)cc1)Nc1cccc(Cl)c1 | 1.65%
CC(C)(C)NC(=O)Cn1nnc(-c2ccccc2Cl)n1 | 6.43%
CCCn1c(N)c(C(=O)CN(C)CC(=O)Nc2ccc(F)cc2)c(=O)[nH]c1=O | -70.6%
CCOC(=O)Cc1csc(NC(=O)CSc2nnc(Cc3csc(N)n3)n2C)n1 | -1.19%
O=C(NCc1ccco1)/C(=C/C=C/c1ccccc1)NC(=O)c1ccco1 | -36.4%
COc1ccc(OCC(O)CNc2ccc(Br)cc2)cc1 (stereo not drawn) | 9.56%

SMILES | hERG current change (%, negative = inhibition) at 10uM
CC(C)Cc1nnc(NC(=O)CN2C(=O)NC3(CCCC3)C2=O)s1 | -9.22%
COc1ccc(CNc2ncc(-c3ccccc3)n2C)c(OC)c1OC.O=C(O)C(=O)O | -44.1%
CCOC(=O)CSc1nnc([C@H](Cc2ccccc2)NC(=O)OC(C)(C)C)o1 | -14.3%
CCN1CCN(CCC(=O)Nc2ccc(F)c(F)c2)CC1 | -17.1%
CCOC(=O)C(CCCOc1ccccc1)C(=O)OCC | -14.3%
c1coc(CNc2ncnc3c2oc2ccccc23)c1 | -22.1%
S=C(NCc1ccccc1)Nc1ccc(Cl)cc1 | -25.1%
COc1ccc2[nH]c3c(c2c1)CCN=C3C | -18.2%
O=C(N/N=C/c1ccc([N+](=O)[O-])s1)c1cccnc1 | 5.77%
O=C(COc1ccc(S(=O)(=O)N2CCCC2)cc1Cl)NCc1cccnc1 | -55%
CC(=O)Oc1ccc(/C=N/NC(=O)C2CCCN2S(=O)(=O)c2ccc(Cl)cc2)cc1 (stereo not drawn) | -28.1%
CCCCn1c(N)nc2ccccc21.Cl | -8.47%
CC(=O)c1ccc(NC(=O)C2CCCN2S(=O)(=O)c2cccc3cccnc23)cc1 (stereo not drawn) | 7.11%
NC(=S)N/N=C1/CCSc2ccc3ccccc3c21 | -23.4%
COc1cccc(CN2CCCN(S(=O)(=O)c3ccc(Br)cc3)CC2)c1 | -58.6%
O=C(NCC1CCCN(Cc2ccc3nonc3c2)C1)c1ccc(F)cc1 (stereo not drawn) | -60.8%
Cc1ccc(NC(=O)CN2CCOCC2)cc1C | 14.3%
CC(C)c1ccc[n+](-c2nc([O-])sc2C=O)c1 | 14.7%
Cc1onc(-c2c(Cl)cccc2Cl)c1NC(=O)NNc1ccccn1 | -11.7%
CCOc1ccc(NC(=O)CN2CCN(CC(=O)Nc3ccc(F)cc3)CC2)cc1 | -77.2%
O=C(NCCS(=O)(=O)N1CCN(c2ccccc2F)CC1)c1ccc(Br)o1 | -6.39%

SMILES | hERG current change (%, negative = inhibition) at 10uM
COc1ccccc1NC(=O)c1cc(C(=O)O)ccc1C(=O)O | 20.4%
COC(=O)C1=C(C)NC2=C(C(=O)CC(C)(C)C2)C1c1cnn(C)c1C (stereo not drawn) | 15.6%
Cc1ccc(/C=N\NC(=O)Cc2noc3ccccc23)cc1 | 15.6%
Cn1cc([C@@H]2C[C@H]3CN(Cc4cccc(Cl)c4)C(=O)[C@]34CCCN24)c(-c2ccccc2)n1 | -63.3%
CCCCc1n[nH]c2c1/C(=N/O)CC(c1ccccc1)C2 (stereo not drawn) | 8.46%
COc1ccc(C(CNC(=O)c2ccc(Cl)c(S(=O)(=O)N3CCCC3)c2)N2CCCC2)cc1 (stereo not drawn) | -57.6%
Cc1cc(C)nc(N2CCC(C(=O)Nc3ccc4c(c3)CCC4)CC2)n1 | 17.3%
O=C(CCc1ccncc1)N1CCCC(Nc2ccc(F)cc2)C1 (stereo not drawn) | -13.9%
CC(C)=CCc1c(O)ccc2c1OC(c1ccc(O)c(O)c1)CC2=O (stereo not drawn) | 9.78%
Cc1cccc(-n2nnc3c(=O)n(Cc4ccccn4)cnc32)c1 | -7.65%
CCOC(=O)CSc1nnc(-c2ccccc2NC(=O)c2ccccc2)o1 | 12.2%
Cc1cc(C)c2[nH]c(=O)c(CN(Cc3ccccc3)C(=S)NCCCN(C)C)cc2c1 | -52.8%
O=C(NCCc1ccccc1)/C(=C\c1ccc([N+](=O)[O-])cc1)NC(=O)c1ccccc1 | -14.6%
COc1ccc(-n2nc(C(=O)NCC(=O)NCCCN3CC(C)CC(C)C3)c3ccccc3c2=O)cc1OC (stereo not drawn) | -34%
Cn1cnnc1Sc1ccc(C(=O)NCCC(c2ccccc2)c2ccccc2)cc1[N+](=O)[O-] | -74.3%
CC(C)(C)OC(=O)NCCCC1=CC2=CC(=O)C(C)(OC(=O)c3ccco3)C(=O)C2=CO1 (stereo not drawn) | 5.99%
NC(=O)c1cc(S(=O)(=O)N2CCCC2)ccc1OCCOc1ccccc1 | 2.15%
CCc1ccc(NC(=O)Nc2ccncc2)cc1 | -20.9%
CC(C)NCCCCOc1cccc(Br)c1.O=C(O)C(=O)O | -25.8%
Cc1cc2c(ncn2C(C)C)c(N)c1C | -9.87%
CC(Oc1ccc2c3c(c(=O)oc2c1)CCCC3)C(=O)NCCCn1ccnc1 (stereo not drawn) | -2.45%
